Assay in all cases: NCI-60 one-dose screen, 48 h (100 = growth as untreated, 0 = no growth, -100 = all killed)
Holding throughout (conditions): 10 µM unless noted

Assay [1] deals with NCI-H23 lung.
Assay [2] deals with NCI-H226 lung.
Assay [3] concerns NCI-H322M lung.
In assay [4] the test system is HOP-62 NSCLC.
Assay [5] concerns NCI-H460 lung.
The test system of assay [6] is HOP-92 NSCLC.
In assay [7] the test system is NCI-H522 lung.
For assay [8], the system named is A549/ATCC NSCLC.
Assay [9] has as its system 786-0 renal.
Assay [10] concerns COLO 205 colon.
Assay [11] deals with DU-145 prostate.
For assay [12], the system named is K-562 leukemia.
Assay [13] concerns MALME-3M melanoma.
Assay [14] has as its system MDA-MB-231 breast.
The test system of assay [15] is RXF 393 renal.
Assay [16] deals with SF-268 CNS.
Assay [17] deals with SF-295 CNS.
Assay [18] deals with SF-539 CNS.
In assay [19] the test system is UACC-257 melanoma.
In assay [20] the test system is M14 melanoma.

About 83,000 compounds went through this panel and 20% of them were active in at least one assay; those are over-represented in the sample as a whole.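 Interpretation: 100, growth as untreated; towards 0, rising growth inhibition; 0, no net growth; 0 to -100, cell death. Compounds scoring below 10 were considered active.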 A number with no mark means an inactive call. The source made the active and inactive calls.

With `CCCC[C@H](NC(=O)[C@H]1CCCCN1C)C(=O)N(C)[C@H](C[C@@H](OC(C)=O)c1nc(C(=O)N[C@@H](Cc2ccccc2)C[C@H](C)C(=O)OCC)cs1)C(C)C`, the growth in assay [1] is 27.1%; in assay [2] it was 32.8%; in [3], 32.9%; in [4], 18.1%; in [5] it was 6.75% (active); in assay [6], 18.1%. The growth is -25% (active) in assay [7]; 11% in assay [8]; 3.81% (active) in assay [9]; -69.9% (active) in [10]; 16.2% in assay [11]; 7.31% (active) in [12]. For the same compound, the growth was 37.4% in assay [13]; 5.49% (active) in assay [14]; 28.8% in assay [15]; 21.6% in [16]; 16.9% in [17]; -11.1% (active) in assay [18]. The growth is 49.5% in assay [19] and 1.33% (active) in assay [20].
For `COc1cccc2c1c(C(=O)c1ccco1)cn2Cc1ccc(F)cc1`, the growth was 111% in [1]; 96.3% in assay [2]; 115% in assay [3]; 125% in assay [4]; 113% in assay [5]; 63.4% in assay [6]. Besides, the growth is 76.2% in assay [7]; 112% in assay [8]; 110% in assay [9]; 123% in [10]; 100% in assay [11]; 253% in assay [12]. The growth in assay [13] was 131%; in assay [14], 89.9%; in assay [15], 131%; in [16], 114%; in assay [17] it was 122%; in assay [18], 113%. Moreover, the growth in assay [19] is 104%; in assay [20], 131%.
Take `NC(CCl)CCl`: the growth was 104% in assay [1]; 94.6% in assay [2]; 102% in assay [3]; -100% (active) in [4]; 110% in assay [5]; 109% in assay [6]. Moreover, the growth in assay [7] was 100%; in assay [8] it was 102%; in assay [9] it was 107%; in [10] it was -100% (active); in assay [11], 105%; in assay [12], 116%. The growth in assay [13] was 92.6%; in assay [14], 102%; in assay [15] it was 107%; in assay [16], 103%; in [17], 93.9%; in assay [18] it was 95.1%. The growth in assay [19] is 102%; in assay [20], 94.6%.
Consider `CC[C@H](C)[C@H](NC(=O)c1cccn1C)C(=O)N(C)[C@H](C[C@@H](OC(C)=O)c1nc(C(=O)N[C@@H](Cc2ccccc2)C[C@H](C)C(=O)OC)cs1)C(C)C`, for which the growth is 22.8% in [1]; 7.57% (active) in assay [2]; 37.6% in assay [3]; 10.1% in assay [4]; 6.58% (active) in [5]; 22.4% in assay [6]. Also, the growth in assay [7] was -19.3% (active); in assay [8], 14.4%; in [9], 12.7%; in assay [10] it was -69.7% (active); in [11], 5.31% (active); in [12], 6.81% (active). Besides, the growth is 73.6% in [13]; -13.7% (active) in assay [14]; 3.6% (active) in assay [15]; 19.1% in assay [16]; 7.85% (active) in [17]; -12.7% (active) in [18]. For the same compound, the growth in [19] was 51.8%; in assay [20] it was -0.428% (active).
Consider `COC(=O)N[C@H]1CCc2c(Br)c(OC)c(OC)c(OC)c2-c2ccc(SC)c(=O)cc21`, for which the growth in assay [1] is 31.3%; in assay [2], 12.5%; in assay [3] it was 28%; in assay [4], 29.7%; in assay [5] it was -14.1% (active); in assay [6] it was -0.443% (active). The growth is 8.44% (active) in assay [7]; 18.3% in assay [8]; 10.9% in assay [9]; -52.5% (active) in [10]; -1.4% (active) in assay [11]; 6.78% (active) in [12]. For the same compound, the growth in assay [13] is 28.6%; in assay [14], -12.3% (active); in [15] it was 16.8%; in assay [16] it was 17.7%; in [17] it was 9.53% (active); in [18] it was -6.59% (active). Moreover, the growth in assay [19] was 67.4%; in [20] it was 2.58% (active).
Regarding `O=C(CCCC1CCCCC1)OCC(Cl)(Cl)Cl`, the growth in assay [1] is 94.3%; in assay [2] it was 99%; in [3], 104%; in assay [4], 98.7%; in assay [5], 101%; in assay [6], 77.5%. For the same compound, the growth in assay [7] is 96.2%; in [8] it was 107%; in assay [9], 102%; in assay [10], 101%; in assay [11], 105%; in [12], 99.8%. For the same compound, the growth in assay [13] was 102%; in assay [14], 116%; in [15] it was 114%; in [16], 97.1%; in assay [17] it was 102%; in [18], 104%. Also, the growth is 109% in assay [19] and 105% in assay [20].
As for `CC[C@H](C)[C@H](NC(=O)[C@H]1CCCCN1C)C(=O)N(C)[C@H](C[C@@H](OC(C)=O)c1nc(C(=O)N[C@@H](Cc2ccccc2)C[C@H](C)C(=O)OC)cs1)C(C)C`, the growth in assay [1] is 11.8%; in assay [2], 12.6%; in assay [3] it was 49.3%; in assay [4] it was 20.6%; in [5], 14.6%; in assay [6], -0.123% (active). Further, the growth in assay [7] is -19.8% (active); in assay [8], 8.91% (active); in assay [9], 11.8%; in assay [10], -39.7% (active); in [11], 1.75% (active); in assay [12] it was 4.21% (active). Moreover, the growth is 65.5% in [13]; 19.5% in assay [14]; 38.1% in assay [15]; 31.2% in assay [16]; 2.06% (active) in assay [17]; -11.3% (active) in assay [18]. Further, the growth in [19] was 52.9%; in assay [20] it was 3.87% (active).

The values are drawn from PubChem BioAssay (NCI).
